# Results as given in the supplement of paper PMC8975748.
# Counter-ions that a name gives are not always drawn. ± gives the standard deviation of the averaged measurements.
# Experiments:
# [1] = system: Saccharomyces cerevisiae BY4741 SeMeCo community; assay: mean cell size (pixel area) (pixels); higher = larger cells; conditions: 10 µM; 24 h; SM minimal medium
# Summary of the method: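 In this assay, mean cell pixel area per well was obtained from automated confocal images of paraformaldehyde-fixed yeast analysed in Harmony. The cells were a Saccharomyces cerevisiae BY4741 community with four plasmids, each complementing one auxotrophy and carrying a fluorescent marker, grown for 24 h in SM medium with drug at a final 10 µM in 384-well plates. Values are averaged across 3 replicates. Same SeMeCo high-content imaging drug screen: Selleck FDA-approved drugs at 10 µM, 24 h in SM medium, 384-well plates, 3 replicates.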
# [2] = system: Saccharomyces cerevisiae BY4741 SeMeCo community; assay: z-score of prototroph abundance vs DMSO median; higher = larger share of this subpopulation than in DMSO controls; conditions: 10 µM; 24 h; SM minimal medium; subpopulation (auxotrophy): Prototroph
# Summary of the method: (§1)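 Four plasmids, each restoring a single auxotrophy and encoding a distinct fluorescent protein, were carried by a Saccharomyces cerevisiae BY4741 community. After overnight growth to OD600 1.0 and dilution to 0.3, 70 µl per well was grown for 24 h in minimal SM medium on 384-well plates acoustically predosed with library drugs at 10 µM final. Following paraformaldehyde fixation, automated confocal microscopy was used, with single-auxotroph fluorescent strains defining thresholds and autofluorescence correction. Subpopulation abundance was then scored as a z-score against the vehicle-well median.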
# [3] = system: Saccharomyces cerevisiae BY4741 SeMeCo community; assay: z-score of subpopulation abundance vs DMSO median, subpopulation auxotrophic for M; higher = larger share of this subpopulation than in DMSO controls; conditions: 10 µM; 24 h; SM minimal medium; subpopulation (auxotrophy): M
# Summary of the method: as §1
# [4] = system: Saccharomyces cerevisiae BY4741 SeMeCo community; assay: z-score of subpopulation abundance vs DMSO median, subpopulation auxotrophic for L; higher = larger share of this subpopulation than in DMSO controls; conditions: 10 µM; 24 h; SM minimal medium; subpopulation (auxotrophy): L
# Summary of the method: as §1
# [5] = system: Saccharomyces cerevisiae BY4741 SeMeCo community; assay: z-score of subpopulation abundance vs DMSO median, subpopulation auxotrophic for U; higher = larger share of this subpopulation than in DMSO controls; conditions: 10 µM; 24 h; SM minimal medium; subpopulation (auxotrophy): U
# Summary of the method: as §1
# [6] = system: Saccharomyces cerevisiae BY4741 SeMeCo community; assay: z-score of subpopulation abundance vs DMSO median, subpopulation auxotrophic for H; higher = larger share of this subpopulation than in DMSO controls; conditions: 10 µM; 24 h; SM minimal medium; subpopulation (auxotrophy): H
# Summary of the method: as §1
# [7] = system: Saccharomyces cerevisiae BY4741 SeMeCo community; assay: z-score of subpopulation abundance vs DMSO median, subpopulation auxotrophic for LM; higher = larger share of this subpopulation than in DMSO controls; conditions: 10 µM; 24 h; SM minimal medium; subpopulation (auxotrophy): LM
# Summary of the method: as §1
# [8] = system: Saccharomyces cerevisiae BY4741 SeMeCo community; assay: z-score of subpopulation abundance vs DMSO median, subpopulation auxotrophic for HM; higher = larger share of this subpopulation than in DMSO controls; conditions: 10 µM; 24 h; SM minimal medium; subpopulation (auxotrophy): HM
# Summary of the method: as §1
# [9] = system: Saccharomyces cerevisiae BY4741 SeMeCo community; assay: z-score of subpopulation abundance vs DMSO median, subpopulation auxotrophic for UM; higher = larger share of this subpopulation than in DMSO controls; conditions: 10 µM; 24 h; SM minimal medium; subpopulation (auxotrophy): UM
# Summary of the method: as §1
# [10] = system: Saccharomyces cerevisiae BY4741 SeMeCo community; assay: z-score of subpopulation abundance vs DMSO median, subpopulation auxotrophic for HL; higher = larger share of this subpopulation than in DMSO controls; conditions: 10 µM; 24 h; SM minimal medium; subpopulation (auxotrophy): HL
# Summary of the method: as §1
# [11] = system: Saccharomyces cerevisiae BY4741 SeMeCo community; assay: z-score of subpopulation abundance vs DMSO median, subpopulation auxotrophic for HLU; higher = larger share of this subpopulation than in DMSO controls; conditions: 10 µM; 24 h; SM minimal medium; subpopulation (auxotrophy): HLU
# Summary of the method: as §1
# [12] = system: Saccharomyces cerevisiae BY4741 SeMeCo community; assay: z-score of subpopulation abundance vs DMSO median, subpopulation auxotrophic for HLM; higher = larger share of this subpopulation than in DMSO controls; conditions: 10 µM; 24 h; SM minimal medium; subpopulation (auxotrophy): HLM
# Summary of the method: as §1
# [13] = system: Saccharomyces cerevisiae BY4741 SeMeCo community; assay: z-score of subpopulation abundance vs DMSO median, subpopulation auxotrophic for HUM; higher = larger share of this subpopulation than in DMSO controls; conditions: 10 µM; 24 h; SM minimal medium; subpopulation (auxotrophy): HUM
# Summary of the method: as §1
# [14] = system: Saccharomyces cerevisiae BY4741 SeMeCo community; assay: z-score of subpopulation abundance vs DMSO median, subpopulation auxotrophic for LUM; higher = larger share of this subpopulation than in DMSO controls; conditions: 10 µM; 24 h; SM minimal medium; subpopulation (auxotrophy): LUM
# Summary of the method: as §1
# [15] = system: Saccharomyces cerevisiae BY4741 SeMeCo community; assay: z-score of subpopulation abundance vs DMSO median, subpopulation auxotrophic for HLUM; higher = larger share of this subpopulation than in DMSO controls; conditions: 10 µM; 24 h; SM minimal medium; subpopulation (auxotrophy): HLUM
# Summary of the method: as §1
# [16] = system: Saccharomyces cerevisiae BY4741 SeMeCo community; assay: z-score of subpopulation abundance vs DMSO median, subpopulation auxotrophic for HU; higher = larger share of this subpopulation than in DMSO controls; conditions: 10 µM; 24 h; SM minimal medium; subpopulation (auxotrophy): HU
# Summary of the method: as §1
Structure (SMILES),mean cell size [1],z-score of prototroph abundance [2],z-score of subpopulation abundance [3],z-score of subpopulation abundance [4],z-score of subpopulation abundance [5],z-score of subpopulation abundance [6],z-score of subpopulation abundance [7],z-score of subpopulation abundance [8],z-score of subpopulation abundance [9],z-score of subpopulation abundance [10],z-score of subpopulation abundance [11],z-score of subpopulation abundance [12],z-score of subpopulation abundance [13],z-score of subpopulation abundance [14],z-score of subpopulation abundance [15],z-score of subpopulation abundance [16]
N=C(N)NC(=N)N1CCOCC1 [Moroxydine HCl],12.4 ± 0.078,0.31,-0.15,-0.09,0.43,-0.19,0.58,-0.15,0.37,-0.09,0.08,-0.37,-0.28,0.38,-0.61,–
Nc1ccc2cc3ccc(N)cc3nc2c1 [Proflavine Hemisulfate],12.06 ± 0.0063,5.49,6.69,-8.37,-8.08,5.37,–,–,-8.07,-4.25,-4.5,-2.37,-4.39,-5.16,-2.15,-6.91
COc1cccc2c1C(=O)c1c(O)c3c(c(O)c1C2=O)C[C@@](O)(C(=O)CO)C[C@@H]3O[C@H]1C[C@H](N)[C@@H](O)[C@H](C)O1 [Epirubicin HCl],12.6 ± 0.2,-0.14,-4.59,1.16,–,1.56,-0.38,-3.22,-0.97,2.24,2.87,0.2,0.3,2.67,4.48,3.44
COc1cccc2c1C(=O)c1c(O)c3c(c(O)c1C2=O)C[C@@](O)(C(=O)CO)C[C@@H]3O[C@H]1C[C@H](N)[C@H](O[C@@H]2CCCCO2)[C@H](C)O1 [Pirarubicin],12.3 ± 0.17,2.14,-12,0.11,5.25,-1.05,-3.84,-5.17,-3.46,–,2.71,-1.27,-1.83,-0.26,1.36,–
C#C[C@]1(O)CC[C@H]2[C@@H]3CCC4=CCCC[C@@H]4[C@H]3CC[C@@]21C [Lynestrenol],–,–,-1.23,-0.78,1.07,0.16,-0.94,-0.19,0.5,-0.15,-0.88,-0.46,0.15,–,-0.6,0.4
CC/C(=C(/CC)c1ccc(O)cc1)c1ccc(O)cc1 [Diethylstilbestrol],12.85 ± 0.035,–,0.52,-0.38,–,0.17,-0.03,-0.17,-1.59,–,-1.06,-0.67,-1.46,-1.01,-1.31,-1.29
O=S1(=O)CCN(CN2CCS(=O)(=O)NC2)CN1 [Taurolidine],12.5 ± 0.25,0.42,-0.34,-0.57,–,-0.57,-0.78,-1.08,0.3,-1.35,-0.43,-0.64,-0.52,-0.43,-0.55,0.18
